These results are taken from PubChem BioAssay AID651548 (Broad Institute, 2012).

The structures appear in SMILES notation. Several values for one entry are separate records, joined by “and”; a condition that tells them apart may be missing. Equal entries are not always repeated. In all, about 57,000 compounds went through this assay and about 200 (0.35%) were called active.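 The calls were made as follows: active = mean inhibition of replicates at least 50% and every single replicate also reaching 50%; inconclusive = mean inhibition at least 50% but some replicate falls below 50%; inactive = mean inhibition under 50%.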 The entries come from a sample that favours actives as a whole.

As a reminder, the inhibition is the change of the read-out against control, counted positive when it falls.

The target of this test is Histone-lysine N-methyltransferase EZH2 (Homo sapiens) (UniProt Q15910). Nature of the test: inhibition of PRC2 H3K27 methylation – biochemical, DELFIA time-resolved fluorescence, single point, primary screen (AID 651548).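 Also: dimethyl H3K27 on biotinylated H3 21-44 peptide detected by antibody; plate controls were median neutral control wells for no effect and median positive control wells for full effect.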 The note with it: DELFIA TRF, 1 h, at 12.5 µM, active compounds read high.
Sequence of Histone-lysine N-methyltransferase EZH2 (Homo sapiens) (Q15910 whole entry, looked up): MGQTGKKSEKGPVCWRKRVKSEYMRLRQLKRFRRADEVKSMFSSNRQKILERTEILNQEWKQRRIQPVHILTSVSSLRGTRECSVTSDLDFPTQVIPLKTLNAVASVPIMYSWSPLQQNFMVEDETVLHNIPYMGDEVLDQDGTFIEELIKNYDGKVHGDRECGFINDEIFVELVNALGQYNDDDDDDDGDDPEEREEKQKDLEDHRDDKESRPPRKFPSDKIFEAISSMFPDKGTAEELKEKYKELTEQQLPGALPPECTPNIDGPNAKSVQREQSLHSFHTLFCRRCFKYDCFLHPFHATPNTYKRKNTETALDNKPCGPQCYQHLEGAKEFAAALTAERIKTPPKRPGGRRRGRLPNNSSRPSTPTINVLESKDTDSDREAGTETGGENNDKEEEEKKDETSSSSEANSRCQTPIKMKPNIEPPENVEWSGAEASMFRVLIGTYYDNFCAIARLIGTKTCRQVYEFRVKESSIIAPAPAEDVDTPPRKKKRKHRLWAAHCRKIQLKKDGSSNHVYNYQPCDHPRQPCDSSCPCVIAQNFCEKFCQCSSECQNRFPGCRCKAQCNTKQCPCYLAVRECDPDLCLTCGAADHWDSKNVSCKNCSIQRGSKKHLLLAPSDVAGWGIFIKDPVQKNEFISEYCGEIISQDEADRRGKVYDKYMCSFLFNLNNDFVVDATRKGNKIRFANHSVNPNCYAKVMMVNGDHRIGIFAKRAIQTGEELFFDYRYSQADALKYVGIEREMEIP
For the molecule `C[C@@H](NC(=O)C[C@H]1C[C@@H]2c3cc(NC(=O)c4ccc5c(c4)OCO5)ccc3O[C@@H]2[C@@H](CO)O1)c1ccccc1`, the inhibition is -6.67% (inactive). `CCCNC(=O)Nc1ccc2c(c1)OC[C@H](C)N(Cc1ccccc1)C[C@H](C)[C@H](OC)CN(C)C2=O`: the inhibition was -21.6% (inactive).

In the case of `CCCNC(=O)Nc1ccc2c(c1)C(=O)N(C)C[C@@H](OC)[C@H](C)CN(C(=O)C1CCCCC1)[C@H](C)CO2`, the inhibition is 4.24% (inactive). The same measure for `CO[C@@H]1CN(C)C(=O)c2cc(NC(=O)C3CC3)ccc2OC[C@H](C)N(C(=O)c2ccccc2F)C[C@H]1C`: 3.97% (inactive); for `CCC(=O)Nc1ccc2c(c1)C(=O)N(C)C[C@H](OC)[C@@H](C)CN(Cc1cccnc1)[C@H](C)CO2`: 2.36% (inactive).

Regarding `CCC(=O)N1C[C@@H](C)[C@H](OC)CN(C)C(=O)c2ccc(NC(=O)NC(C)C)cc2OC[C@H]1C`, the inhibition is 5.57% (inactive). For `CN1CCN(C(=O)C[C@@H]2C[C@@H]3c4cc(NC(=O)c5ccc6c(c5)OCO6)ccc4O[C@@H]3[C@H](CO)O2)CC1`, the inhibition was -2.8% (inactive). The same measure for `C[C@@H]1CN([C@H](C)CO)S(=O)(=O)c2ccc(C#CC3CCCCC3)cc2O[C@H]1CN(C)C(=O)Cc1ccncc1`: -42.6% (inactive) and -20.9% (inactive); for `O=C(CN1CCOCC1)N[C@@H]1CC[C@@H](CCn2cc(C3CCCCC3)nn2)O[C@@H]1CO`: 3.73% (inactive).

Consider `O=C(Nc1ccccc1)N[C@H]1CC[C@H](CCNC(=O)c2ccccc2F)O[C@H]1CO`, for which the inhibition is -1.66% (inactive). The same measure for `CCCCc1nn(-c2ccccc2C(F)(F)F)c(=O)n1Cc1ccc(-c2ccccc2S(=O)(=O)NC(=O)c2sccc2C)cc1`: 62% (active). The same measure for `O=C(Nc1ccccc1)Nc1ccc2c(c1)[C@@H]1C[C@@H](CC(=O)N3CCCCC3)O[C@H](CO)[C@@H]1O2`: -1.6% (inactive); for `CCCNC(=O)N1C[C@@H](C)[C@@H](OC)CN(C)C(=O)c2ccc(NC(=O)CCC)cc2OC[C@H]1C`: -3.61% (inactive). The same measure for `O=C(CCCCCC(=O)Nc1ccccc1O)N/N=C/c1ccc(I)cc1`: 14.9% (inactive). Take `COc1ccc(CNC(=O)C[C@H]2CC[C@H](NC(=O)Nc3ccc4c(c3)OCO4)[C@H](CO)O2)cc1`: the inhibition was 13.2% (inactive).

Consider `CCCNC(=O)Nc1ccc2c(c1)OC[C@@H](C)N(CCC)C[C@H](C)[C@@H](OC)CN(C)C2=O`, for which the inhibition was 0.898% (inactive). As for `O=S(=O)(N[C@@H]1CC[C@@H](CCn2cc(-c3ccccn3)nn2)O[C@@H]1CO)c1cccc(Cl)c1`, the inhibition is 1.97% (inactive). The same measure for `CO[C@H]1CN(C)C(=O)c2ccc(NC(=O)C3CCCC3)cc2OC[C@@H](C)NC[C@@H]1C`: 7.43% (inactive); for `O=C(C[C@@H]1C=C[C@H](NC(=O)C2CCC2)[C@@H](CO)O1)NCC1CC1`: 10.5% (inactive). The same measure for `C[C@H]1CN([C@@H](C)CO)S(=O)(=O)c2ccc(C#CC3CCCC3)cc2O[C@@H]1CN(C)C(=O)c1cccc(F)c1`: 14.8% (inactive); for `COc1cccc(C(=O)Nc2ccc3c(c2)OC[C@H](C)N(C(C)=O)C[C@@H](C)[C@@H](OC)CN(C)C3=O)c1`: 6.08% (inactive). The same measure for `CC(C)NC(=O)N[C@@H]1CC[C@H](CCn2cc(-c3ccccc3)nn2)O[C@H]1CO`: 6.84% (inactive); for `O=C(Nc1ccccc1)N[C@@H]1CC[C@H](CCn2cc(C3(O)CCCC3)nn2)O[C@@H]1CO`: -9.38% (inactive).

As for `O=C(N[C@H]1CC[C@H](CCNS(=O)(=O)c2ccc(F)cc2)O[C@H]1CO)C1CCCC1`, the inhibition was -3.3% (inactive). The same measure for `O=C(C[C@H]1C[C@H]2c3cc(NC(=O)Nc4ccccc4)ccc3O[C@H]2[C@H](CO)O1)NC1CCCC1`: 2.44% (inactive); for `O=C(C[C@@H]1C[C@H]2c3cc(NC(=O)CC4CC4)ccc3O[C@H]2[C@@H](CO)O1)NCc1ccc2c(c1)OCO2`: -6.28% (inactive); for `O=C(C[C@@H]1C[C@@H]2c3cc(NC(=O)C4CCC4)ccc3O[C@@H]2[C@@H](CO)O1)NCCN1CCCCC1`: -3.85% (inactive). As for `CC(C)NC(=O)N[C@@H]1CC[C@H](CC(=O)NC2Cc3ccccc3C2)O[C@H]1CO`, the inhibition is -19.2% (inactive). The same measure for `COc1cccc(S(=O)(=O)Nc2ccc3c(c2)[C@@H]2C[C@@H](CC(=O)NCc4ccc(Cl)cc4)O[C@H](CO)[C@@H]2O3)c1`: -2.95% (inactive); for `O=C(CCCCCCC(=O)Nc1ccccc1O)N/N=C/c1ccc(C(F)(F)F)cc1`: -17.5% (inactive). The same measure for `COCC(=O)Nc1ccc2c(c1)OC[C@H](C)N(Cc1ccccc1OC)C[C@@H](C)[C@@H](OC)CN(C)C2=O`: -9.26% (inactive); for `O=C(C[C@H]1C[C@H]2c3cc(NC(=O)C4CCC4)ccc3O[C@H]2[C@@H](CO)O1)NCc1ccc(Cl)cc1`: -2.37% (inactive); for `C[C@@H]1CCCCO[C@@H](CN(C)Cc2ccncc2)[C@H](C)CN([C@H](C)CO)C(=O)c2cc(NC(=O)CCC(F)(F)F)ccc2O1`: 0.938% (inactive). The same measure for `CO[C@@H]1CN(C)C(=O)c2cc(NC(=O)c3ccno3)ccc2OC[C@@H](C)N(S(C)(=O)=O)C[C@@H]1C`: 4.22% (inactive). Turning to `CO[C@@H]1CN(C)C(=O)c2ccc(NC(=O)C3CCC3)cc2OC[C@H](C)N(C(=O)CN(C)C)C[C@H]1C`, the inhibition is 0.087% (inactive).

As for `CCCN(C)C[C@H]1OCCCC[C@@H](C)Oc2ccc(NC(=O)Nc3ccc(F)cc3)cc2C(=O)N([C@@H](C)CO)C[C@H]1C`, the inhibition is 18.6% (inactive). The same measure for `O=C(CN1CCOCC1)N[C@H]1CC[C@@H](CCNS(=O)(=O)c2ccccc2F)O[C@H]1CO`: 0.878% (inactive); for `COc1ccccc1NC(=O)N[C@H]1CC[C@H](CCNS(=O)(=O)c2ccc(Cl)cc2)O[C@H]1CO`: 47.2% (inactive); for `C[C@H](CO)N1C[C@H](C)[C@@H](CN(C)C(=O)c2cccc(F)c2)Oc2cc(-c3cncnc3)ccc2S1(=O)=O`: 14.3% (inactive) and -4.79% (inactive).

In the case of `CC(C)C#Cc1ccc2c(c1)O[C@H](CN(C)CC1CCOCC1)[C@@H](C)CN([C@H](C)CO)S2(=O)=O`, the inhibition is 0.383% (inactive).
